Compounds with a hit are over-represented: about 3.6% of the library has one in this group of screens.
Anthrax LF prot – inhibitors of Bacillus anthracis lethal factor protease; AID 588501; 0.12% of 360,000 active; multiplex microsphere protease cleavage assay, LF; inhibition, % at 10 µM; also: plate controls were buffer without enzyme for full effect and enzyme alone for no effect
BoNT-F LC inh – inhibitors of Botulinum neurotoxin F light chain protease; Multiplex microsphere protease cleavage assay, flow cytometry; inhibition, % at 10 µM; 0.22% of 360,000 active; AID 588497; in the data active = inhibition above about 35%, passing the limit was not always enough; inconclusive = no clear call, values can overlap the other calls; also: plate controls were buffer without enzyme for full effect and enzyme alone for no effect
BoNT-A LC inh2 – BoNT A light chain protease inhibition | multiplex microsphere protease substrate cleavage, flow cytometry | inhibition, % at 10 µM | 0.17% of 360,000 active; also: plate controls were buffer without enzyme for full effect and enzyme alone for no effect
Bead autofluor – compound fluorescence in toxin protease inhibitor counterscreen | 3.1% of 360,000 active | fluorescence intensity (test concentration not listed) | compound autofluorescence counterscreen, microsphere flow cytometry; hits give high values; in the data active = fluorescence intensity above about 16000; inconclusive = no clear call, values can overlap the other calls
MazF activator – increases E. coli MazEF RNase cleavage of RNA | 0.32% of 350,000 active | activation, % at 20 µM | FAM/BHQ RNA-DNA oligo cleavage fluorescence, 5 h; in the data active = activation above about 50%
* marks the source's active call; other numbers are inactive results; ? = inconclusive; . = not tested or not shown. Rule as the data show it, unless noted: active = inhibition above about 30%; inconclusive = no clear call, values can overlap the other calls; inactive = below that.

SMILES	Anthrax LF prot	BoNT-F LC inh	BoNT-A LC inh2	Bead autofluor	MazF activator
COc1ccccc1C(=O)NCCC(=O)Nc1ccc(S(=O)(=O)N2CCC(C)CC2)cc1	-4	-12	1	2800	-4
O=C(Nc1cccc(Br)c1)c1ccc2nc(N3C(=O)CCC3=O)sc2c1	-6	-8	0	5778	-1
Nc1ccc2oc3ccccc3c2c1	-8	-12	-2	7346	9
Cc1ccccc1C(=O)NNc1ccc([N+](=O)[O-])cc1	-8	10	?	19390*	-6
O=S(=O)(Nc1ccc2c(c1)OCO2)c1ccccc1	-2	-8	?	23731*	-8
COc1ccc(C2=Nn3c(nnc3C3CCCCC3)SC2)cc1OC	-2	-6	-3	24718*	4
CN(C)c1ccc(C(=O)C=Cc2ccc([N+](=O)[O-])cc2)cc1	0	-4	1	3795	9
Cc1ccc(NCC(O)C(O)C(O)CO)cc1C (centres undefined)	-2	-2	1	20300*	-8
O=[N+]([O-])/C=C/c1cn(Cc2ccc(Cl)cc2)c2ccccc12	21	12	39*	4418	-67
COCCCNC(=O)c1ccc(S(=O)(=O)c2ccc(Cl)cc2)c(NC(C)=O)c1	-16	-3	0	3793	-2
CCCCC(=O)Nc1sc2c(c1C(=O)OCC)CCC(C=O)=C2Cl	4	7	?	21678*	.
CCCCNC(=O)CCNS(=O)(=O)c1ccc(Br)cc1	-3	-10	0	9229	-6
O=S(=O)(NC1CCCCCCC1)c1ccccc1F	8	-7	-1	3852	3
C/C(=C\c1ccc(N(C)C)cc1)[N+](=O)[O-]	3	0	5	22567*	3
CC(O)/C=C/c1ccc2ccccc2n1 (centres undefined)	-4	-6	-3	17160*	0
COc1ccc(N(CC(=O)Nc2ccc(OC)c(Cl)c2)S(=O)(=O)c2c(C)noc2C)cc1	-11	2	2	20070*	6
Cc1ccc(/C=N/NS(=O)(=O)c2ccc([N+](=O)[O-])cc2)o1	-2	1	0	1924	-1
O=C(CNC(=O)c1ccc(Cl)c([N+](=O)[O-])c1)OCN1C(=O)c2ccccc2C1=O	-1	-4	-1	5195	1
COc1cccc(C(=O)N(CN2CCCC2=O)c2cccc(Cl)c2)c1OC	-3	-4	-1	16669*	-2
CC1=C(C#N)C(NC(=O)C2CCCCC2)(C(F)(F)F)C(=O)N1 (centres undefined)	-4	3	0	22461*	1
Cc1occc1C(=O)Nc1ccc2c(c1)OCCO2	-8	1	?	20875*	-1
COc1cccc(-c2cc(C(=O)Nc3c(C)n(C)n(-c4ccccc4)c3=O)no2)c1	0	1	0	3390	-4
CCN1CCN(S(=O)(=O)c2ccc(Cl)c(C(=O)NCCc3ccccc3)c2)CC1	?	1	3	?	4
CC1CC(C)CN(S(=O)(=O)c2ccc(NC(=O)[C@@H]3CCCN3C(=O)c3cccs3)cc2)C1 (some centres undefined)	0	-7	-1	9186	-1
O=C(Nc1ccc(F)cc1F)c1cc(-c2ccco2)on1	-1	0	?	23169*	-3
SMILES	Anthrax LF prot	BoNT-F LC inh	BoNT-A LC inh2	Bead autofluor	MazF activator
COc1ccc(OC)c(NC(=O)NNC(=O)COc2ccc(F)cc2F)c1	7	10	2	3861	5
COc1cccc(OC)c1C(=O)OCC(=O)N(c1ccccc1)C1CCCCC1	-1	-8	0	2752	-5
O=C(NCc1ccccc1Cl)c1ccc2c(c1)OCO2	-1	-4	3	6016	6
Cc1nnc(NC(=O)c2oc3ccccc3c2C)s1	-4	-1	0	4453	2
CCOc1ccc(C(c2c(C)[nH][nH]c2=O)c2c(C)[nH][nH]c2=O)cc1OC	0	-3	0	2215	11
CC1(C(=O)NC2CCCC2)CCC(=O)N1Cc1ccccc1 (centres undefined)	-3	0	?	23334*	11

Bioassay records as filed in PubChem BioAssay.
